Assay results reported in PubChem BioAssay AID588342 (National Center for Advancing Translational Sciences (NCATS), 2011).
Out of some 360,000 compounds screened, about 25,000 (6.9%) were called active. Where a call stands in place of a potency, no number is given. Not shown: some 9% with an inconclusive outcome. Calls come from the whole dose curve; as a rule, active = well fitted inhibition curve with a large enough effect; inconclusive = small, poorly fitted or top-dose-only effect; inactive = flat fitted curve, though single readings scatter. Many of the other results were omitted from the sample, so actives are more common in it than they were.
Note: nearly all actives have a fitted effect of over 55% in size.
Potency is the fitted concentration of half-maximal effect.

Each compound was assayed against Luciferin 4-monooxygenase (Photinus pyralis) (UniProt P08659) (assay: qHTS profiling assay for firefly luciferase inhibitor/activator using purifed enzyme and Km concentrations of substrates (counterscreen for miR-21 project)). Conditions: purified FLuc, luminescence inhibition; series mostly up to 57.5 µM.
Luciferin 4-monooxygenase (Photinus pyralis), sequence (P08659 whole entry, looked up): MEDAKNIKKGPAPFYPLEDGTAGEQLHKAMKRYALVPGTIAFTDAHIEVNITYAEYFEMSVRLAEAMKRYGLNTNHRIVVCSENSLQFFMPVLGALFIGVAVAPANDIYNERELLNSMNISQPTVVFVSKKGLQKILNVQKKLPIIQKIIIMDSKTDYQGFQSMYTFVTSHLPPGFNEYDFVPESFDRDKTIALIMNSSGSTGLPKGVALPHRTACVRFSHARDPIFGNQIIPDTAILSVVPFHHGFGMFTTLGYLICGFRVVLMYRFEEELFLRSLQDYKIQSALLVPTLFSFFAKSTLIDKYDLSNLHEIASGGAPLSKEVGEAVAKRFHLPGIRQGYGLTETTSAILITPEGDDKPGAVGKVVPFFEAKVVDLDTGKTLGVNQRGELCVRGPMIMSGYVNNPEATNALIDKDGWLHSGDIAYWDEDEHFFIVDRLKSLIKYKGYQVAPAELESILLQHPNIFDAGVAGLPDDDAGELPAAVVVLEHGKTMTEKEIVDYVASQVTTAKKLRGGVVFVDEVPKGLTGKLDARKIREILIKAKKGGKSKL
Outline: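 Biochemical qHTS of compounds, final roughly 60 µM downward over six points, against 10 nM purified firefly luciferase using Km concentrations of substrates (10 uM D-luciferin, 10 uM ATP) in Tris acetate pH 7.5 buffer; luminescence output.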
`O=C(/C=C/c1cccc([N+](=O)[O-])c1)OCC(=O)N1CCOCC1` was tested, and the Potency was “inactive”. `N#Cc1ccc(C(=O)Nc2cccc3cccnc23)c(F)c1` was tested, and the Potency was “inactive”. With `Cn1c(NN)nc2sc3c(c2c1=O)CCC3` the Potency was “inactive”. `COc1ccc(C(=O)C2CCCN(C(=O)c3cc(C)on3)C2)cc1F` (stereo not given) was tested, and the Potency was “inactive”. In the case of `Cc1nc(SCC(=O)NC2CCCCC2C)c(C#N)c(C)c1C` (stereo not given), the Potency is reported as “inactive”. In the case of `Cc1c(CC(=O)NCCCCCC(=O)O)c(=O)oc2cc3occ(-c4ccccc4)c3cc12`, the Potency is reported as 19 µM (active). For `Cc1c(NC(=O)Nc2ccccc2Cl)sc(=S)n1C`, the Potency was “inactive”. For `Cc1ccc(S(=O)(=O)N2CCN(C(=O)COC(=O)c3c(C)noc3C)CC2)c(C)c1`, the Potency was “inactive”. With `CCOC(=O)N1CCN(C(=O)COC(=O)c2cccc(S(C)(=O)=O)c2)CC1` the Potency was “inactive”. In the case of `CC(C)(C)c1ccc(OC2=CS(=O)(=O)c3ccccc32)cc1`, the Potency is reported as 15.1 µM (active). In the case of `Nc1cc(C(F)(F)F)ccc1N1CCOCC1`, the Potency is reported as “inactive”. For `Cc1noc(C)c1COc1cccc(C(=O)Nc2cccnc2)c1`, the Potency was “inactive”. With `CC(=O)Cn1cnc2c(cnn2-c2ccccc2)c1=O` the Potency was “inactive”. In the case of `CCc1cccc(NC(=O)COC(=O)c2cc(=O)c3ccccc3o2)c1`, the Potency is reported as “inactive”. In the case of `Cc1ccccc1Nc1nc(N)nc(CSc2nnc3ccccn23)n1`, the Potency is reported as “inactive”. With `COc1ccc(S(=O)(=O)NC(C)C(=O)N2CCCCCC2)cc1` (stereo not given) the Potency was “inactive”. With `COC(=O)c1sc(NC(=O)c2csc3c2CCCC3)nc1C` the Potency was 2.39 µM (active). `Cc1cccc(NC(=O)CSc2nc3c(c(=O)[nH]2)CCCC3)c1C` was tested, and the Potency was “inactive”. With `CCc1noc(C)c1C(=O)NNC(=O)c1ccc(F)cc1` the Potency was “inactive”. With `S=C(NNC(=S)NC1CC2C=CC1C2)NC1CC2C=CC1C2` (stereo not given) the Potency was “inactive”. With `Oc1c(C(c2ccccc2Cl)N2CCOCC2)sc2nc(-c3ccco3)nn12` (stereo not given) the Potency was “inactive”. With `COc1ccccc1C1=Nc2cccc3cccc(c23)N1` the Potency was 16.9 µM (active). In the case of `CC(C)(C)c1cc(C(=O)N/N=C/c2ccc([N+](=O)[O-])s2)n[nH]1`, the Potency is reported as “inactive”. For `O=C(c1cc2cc(Br)cc(Br)c2oc1=O)N1CCOCC1`, the Potency was “inactive”. For `COC(=O)c1ccc(NCC(=O)c2ccccc2)cc1`, the Potency was 1.51 µM (active). In the case of `Cc1cccc(NC(=O)NC(=S)NC(=O)c2ccccc2)c1`, the Potency is reported as 19 µM (active). `COCCn1c(SCC(=O)c2cc(C)ccc2C)nc2cc(C(=O)NC3CCCC3)ccc2c1=O` was tested, and the Potency was “inactive”. With `Cc1c2cnn(-c3ccccc3)c(=O)c2c(C)n1C(C)C(=O)Nc1ccc(Br)cc1F` (stereo not given) the Potency was “inactive”. For `Cc1cc(/C=N/Nc2ccc([N+](=O)[O-])cn2)c(C)n1-c1cccc(C(=O)O)c1`, the Potency was “inactive”. For `CCc1ccc(NC(=O)CCS(=O)(=O)c2cc3c(cc2Cl)NC(=O)CO3)cc1`, the Potency was “inactive”. `Cc1c(/C=N/N2C(=O)C3C4C=CC(C4)C3C2=O)c2ccccc2n1C` (stereo not given) was tested, and the Potency was “inactive”. In the case of `COc1ccc(/C=N/NC(=O)c2ccc3c(c2)OCCO3)c(OC)c1`, the Potency is reported as 9.53 µM (active). For `O=C1/C(=C/c2cccs2)CCc2ccccc21`, the Potency was 0.757 µM (active). `CC(C)C(=O)Nc1ccc2oc(=O)ccc2c1` was tested, and the Potency was “inactive”. With `O=C1/C(=C\Nc2ccccc2)CCN1c1ncccn1` the Potency was 23.9 µM (active). For `CN=C1C=C/C(=N/N=c2\ccn(O)cc2C)C=C1C`, the Potency was 15.1 µM (active). In the case of `Cc1ccccc1NC(=O)CSc1ccc2nnc(-c3ccccn3)n2n1`, the Potency is reported as “inactive”. In the case of `CCS(=O)(=O)N1Cc2ccccc2CC1C(=O)Nc1ccc(OC)cc1OC` (stereo not given), the Potency is reported as “inactive”. With `COc1ccc(S(=O)(=O)Nc2ccc3cn[nH]c3c2)cc1[N+](=O)[O-]` the Potency was “inactive”. In the case of `O=C(CC(NCc1cccnc1)C(=O)O)Nc1ccc(O)cc1` (stereo not given), the Potency is reported as “inactive”. With `CO[C@H]1[C@@H]2C=CO[C@@H](O[C@H]3O[C@@H](CO)[C@H](O)[C@@H](O)[C@@H]3O)[C@@H]2[C@@]2(CO)O[C@@H]12` the Potency was “inactive”. With `CCOC(=O)[C@H]1[C@H]2COc3ccc(C)cc3[C@@H]2N2C(=O)CN(Cc3ccc(F)cc3)C(=O)[C@@]12C` the Potency was “inactive”. In the case of `COc1cccc(Nc2nnc(SCC(=O)N3CC(=O)Nc4ccccc43)s2)c1`, the Potency is reported as 21.3 µM (active). `O=C(N/N=C\c1ccc(Br)cc1)c1ccc(Cn2cccn2)o1` was tested, and the Potency was 12 µM (active). With `O=C(c1ccc(CSc2ccccc2)cc1)N1CCCCCC1` the Potency was 23.9 µM (active). With `O=C(NNC(=O)C(O)c1ccccc1)NC1CCCCC1` (stereo not given) the Potency was “inactive”. In the case of `Cc1nc2c(c(C)nn2-c2ccccc2)c(C)c1CCC(=O)NCCc1ccc(Cl)cc1`, the Potency is reported as “inactive”. In the case of `COc1ccc(-c2cn3c(C)c(C(=O)Nc4cc(C)cc(C)c4)sc3n2)cc1`, the Potency is reported as “inactive”. With `COCCn1cnc2c1c(=O)n(CC(=O)NN)c(=O)n2Cc1ccccc1` the Potency was “inactive”. For `CCc1ccc(Sc2cc(C(=O)NCCCOC(C)C)c3ccccc3n2)cc1`, the Potency was “inactive”. With `O=C(COC(=O)CCC(=O)c1cccs1)NCc1ccco1` the Potency was “inactive”. With `COC(=O)[C@]1(C)CCC[C@@]2(C)C3CC[C@]4(OC(C)=O)C[C@@]3(CCC21)CC4=NO` (stereo not given in full) the Potency was “inactive”. `CCn1c(SCC(=O)Nc2nccs2)nnc1-c1ccco1` was tested, and the Potency was “inactive”. For `CN(C)CCCN(C(=O)c1ccc(S(=O)(=O)N2CCCc3ccccc32)cc1)c1nc2ccc(F)cc2s1`, the Potency was “inactive”. For `O=C(/C=C/c1ccc2c(c1)OCCO2)c1ccc(O)cc1`, the Potency was 1.35 µM (active). In the case of `O=C(Nc1ccccc1C(=O)N1CCCCC1)c1ccco1`, the Potency is reported as “inactive”. For `O=C(NCc1ccncc1)C1CCN(C(=O)c2cccc(Cl)c2)CC1`, the Potency was “inactive”. `O=C(CSc1ccccc1)Nc1cccc(S(=O)(=O)N2CCOCC2)c1` was tested, and the Potency was “inactive”. In the case of `Cc1ccc(NC(=O)CCCNC(=O)c2ccc(Cl)cc2)cc1S(=O)(=O)N1CCOCC1`, the Potency is reported as “inactive”. With `O=C(c1ccccc1)N1CCN(c2ccc([N+](=O)[O-])c(NCc3ccco3)c2)CC1` the Potency was “inactive”. In the case of `CC(C)(C)OC(=O)N1CCC(c2c(C(=O)N3CCc4ccccc4C3)cnn2-c2ccc(F)cc2)CC1`, the Potency is reported as “inactive”. `COc1ccc(-c2[nH]nc(-c3ccccc3)c2-c2nc3ccccc3[nH]2)cc1` was tested, and the Potency was “inactive”. In the case of `COc1ccc(/C=C(/NC(=O)c2ccco2)C(=O)Nc2ccc(C(C)=O)cc2)cc1`, the Potency is reported as “inactive”. For `COc1cc(NC(=O)CN2CCN(S(=O)(=O)c3ccc(Br)cc3)CC2)cc(OC)c1`, the Potency was “inactive”. With `O=C(CCNS(=O)(=O)c1ccccc1)NCCSc1ccc(Br)cc1` the Potency was “inactive”. For `c1ccc(CSCCc2ccncc2)cc1`, the Potency was “inactive”. For `Cc1c(CCNC(=O)c2ccc(C(F)(F)F)cc2)sc2nc(-c3ccc(F)cc3)nn12`, the Potency was “inactive”. For `CC1CCCCC1NC(=O)NC(=O)COC(=O)C1=NN(c2ccccc2)C(=O)CC1` (stereo not given), the Potency was “inactive”. With `O=C(Cc1cccs1)Nc1nnc(SCc2ccc(F)cc2)s1` the Potency was “inactive”. For `CN1CCN(CCNC(=O)Nc2ccccc2[N+](=O)[O-])CC1`, the Potency was “inactive”.
